Here are results for 43 molecules from PubChem BioAssay AID853 (Columbia University Molecular Screening Center, 2007).

The whole screen tested about 47,000 compounds, of which about 200 (0.43%) were called active. About 1% were inconclusive and are not listed.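 Rule for the calls: active = inhibition of aggregate fluorescence above about 70%, also judged a hit by eye on the cell image (limit read from the data, passing the limit was not always enough); inconclusive = no rule stated for this call; inactive = not judged a hit on image review.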 Only a selection was taken, and actives are over-represented in it overall.

A short description of this test: removal of polyQ htt aggregates in HeLa – imaging, HeLa Exon1htt(103Q)mCFP, confocal imaging, primary screen (AID 853).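 Note: cells exposed to compound for three days before fixation.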 Conditions: aggregate imaging, at 1.5 µM; fraction fluorescence in grains: measured here: aggregate grain fluorescence fraction, stronger effect = lower value; inhibition: stronger effect = higher value, zero = plate's median compound well.
The inhibition is the change of the read-out against control, counted positive when it falls. In the case of `O=C(C(NS(=O)(=O)c1cccc2nsnc12)c1ccccc1)N1CCN(c2ccccn2)CC1` (stereo unspecified), the fraction fluorescence in grains came to 32.5 and the inhibition is 12.4% (inactive).

As for `N#Cc1c(/N=C/N2CCCC2)oc(-c2ccccc2)c1-c1ccccc1`, the fraction fluorescence in grains was 60.3 and the inhibition was -70.7% (inactive).

As for `Oc1c(C(c2cccs2)N2CCN(c3ccc(F)cc3)CC2)sc2ncnn12` (stereo unspecified), the fraction fluorescence in grains turned out to be 72.5 and the inhibition was -45.9% (inactive).

Turning to `Cn1c(CO)cnc1SCc1ccccc1`, the fraction fluorescence in grains was 10.9 and the inhibition was 71.7% (active).

Turning to `CCC(=O)c1ccc(OCC(O)CN2CC(C)OC(C)C2)cc1` (stereo unspecified), the fraction fluorescence in grains is 7.49 and the inhibition is 75% (active).

As for `COc1ccc(-n2c(SCC(=O)NCc3cccs3)nnc2-c2ccoc2C)cc1`, the fraction fluorescence in grains turned out to be 22.6 and the inhibition is 33.8% (inactive).

Take `C=CCn1c(CSc2nc3ccccc3s2)nnc1SCC(=O)NCc1ccco1`: the fraction fluorescence in grains worked out at 28.7 and the inhibition was 26.8% (inactive).

Consider `O=C(CSc1nnc(-c2cccs2)n1Cc1ccccc1)N1CCc2ccccc2C1`, for which the fraction fluorescence in grains stood at 52.6 and the inhibition was -33.1% (inactive).

Regarding `COc1cccc2c(=O)n(CC(=O)N3CCCCCC3)ccc12`, the fraction fluorescence in grains came out at 40.9 and the inhibition was -22% (inactive).

With `COc1ccc(OC)c(/C=N/NC(=O)CSc2nnc(C)n2-c2ccccc2)c1`, the fraction fluorescence in grains turned out to be 32.4 and the inhibition was -7.5% (inactive).

As for `CC1=CC(C)(C)N(C(=O)CSc2nccn2C)c2cc(C)ccc21`, the fraction fluorescence in grains is 13.3 and the inhibition is 26.1% (inactive).

Take `O=C(CSc1nnc(-c2cccs2)n1-c1ccccc1)NCc1ccco1`: the fraction fluorescence in grains was determined as 19.3 and the inhibition is -12.1% (inactive).

For `CCCc1nc2ccccc2c(C(=O)OCc2nnc(-c3cc(OC)c(OC)c(OC)c3)o2)c1CC`, the fraction fluorescence in grains was determined as 19.4 and the inhibition was -8% (inactive).

For `COc1ccc(CCN2CNc3c(c(=O)n(C)c(=O)n3C)C2)cc1OC`, the fraction fluorescence in grains is 63.1 and the inhibition was -203% (inactive).

In the case of `Clc1ccccc1-c1cc(COc2ccc3ccccc3c2)no1`, the fraction fluorescence in grains amounted to 33.9 and the inhibition is 11.8% (inactive).

For `CC(C)c1nc(N2CCOCC2)c(C#N)c2c1COC(C)(C)C2`, the fraction fluorescence in grains was determined as 31.9 and the inhibition is 13.4% (inactive).

For the molecule `COc1ccc(CNC(=O)C2CCC(CNc3c(N4CCOCC4)c(=O)c3=O)CC2)cc1` (stereo unspecified), the fraction fluorescence in grains turned out to be 33 and the inhibition was 10.7% (inactive).

`O=C(c1ccccc1)c1cc(-c2ccccn2)c(N2CCOCC2)s1`: the fraction fluorescence in grains was 30.5 and the inhibition was 22% (inactive).

Turning to `Cc1cc(C)n(-c2c(F)c(F)c(COC(=O)c3ccccc3)c(F)c2F)n1`, the fraction fluorescence in grains amounted to 25.1 and the inhibition was -56.6% (inactive).

Turning to `COC(=O)C1C(=O)NCC1c1ccc(OC)cc1` (stereo unspecified), the fraction fluorescence in grains was 12 and the inhibition is 35.5% (inactive).

Consider `COc1ccccc1NS(=O)(=O)N(C)C`, for which the fraction fluorescence in grains was found to be 33.9 and the inhibition is -71.4% (inactive).

`COCCN(C(=O)c1ccco1)c1nnc(-c2ccc(OC)cc2)s1`: the fraction fluorescence in grains is 39.8 and the inhibition is -2.8% (inactive).

For the molecule `c1ccc(Nc2n[nH]nc2-c2ccccc2)cc1`, the fraction fluorescence in grains stood at 19.1 and the inhibition was -9.8% (inactive).

As to `C[C@H](NC(=O)NCCc1ccccc1)C(=O)O`, the fraction fluorescence in grains was 5.06 and the inhibition is 70.9% (active).

For `CN1C(=O)CC(N2CCN(c3ccccn3)CC2)C1=O` (stereo unspecified), the fraction fluorescence in grains is 29.4 and the inhibition was -42.3% (inactive).

For the molecule `CSCC[C@H](NC(=O)NCCc1ccc(F)cc1)C(=O)O`, the fraction fluorescence in grains worked out at 15.6 and the inhibition was 18.4% (inactive).

On to `O=c1c2ccccc2nc2n1C(CSCc1ccccc1)CS2` (stereo unspecified), for which the fraction fluorescence in grains amounted to 35.3 and the inhibition was 8.1% (inactive).

Turning to `CCOC(=O)c1cnc(SCC(=O)Nc2ccccc2C(=O)OC)nc1N`, the fraction fluorescence in grains came to 20.5 and the inhibition was -16.8% (inactive).

As for `O=C(CSCc1ccc(Cl)cc1)N1CCCCC1`, the fraction fluorescence in grains was found to be 25.4 and the inhibition was -26.2% (inactive).

Regarding `Cc1cc(OCCN2CCCC2)ccc1C(C)C`, the fraction fluorescence in grains is 38.3 and the inhibition is -2.5% (inactive).

As to `COC(=O)[C@@H](NC(=O)Nc1cc(Cl)ccc1C)C(C)C`, the fraction fluorescence in grains came to 45.5 and the inhibition was -4.8% (inactive).

For `O=C(Oc1cccnc1)c1cc2ccccc2oc1=O`, the fraction fluorescence in grains was 21 and the inhibition was -5.6% (inactive).

Turning to `O=S(=O)(/C=C/c1ccccc1)NCCc1ccccn1`, the fraction fluorescence in grains came to 31.8 and the inhibition was 7.7% (inactive).

With `Cc1nc2nc(C)c(CCC(=O)N3CCN(c4ccccc4)CC3)c(C)n2n1`, the fraction fluorescence in grains was determined as 38.5 and the inhibition is -21.5% (inactive).

For `O=c1[nH]c2c(c(=O)n1Cc1ccccc1)CCC2`, the fraction fluorescence in grains turned out to be 13.3 and the inhibition is 28.6% (inactive).

In the case of `CCCc1cc(=O)[nH]c(SCC(=O)OCc2ccccc2)n1`, the fraction fluorescence in grains was 59.2 and the inhibition is -54.1% (inactive).

For the molecule `CCOC(=O)c1cnc(SC)nc1Sc1ccc(Cl)cc1Cl`, the fraction fluorescence in grains came out at 27.6 and the inhibition was -31% (inactive).

`CC1(C)CCc2nc(SCc3ccccc3)c(C#N)cc2C1`: the fraction fluorescence in grains was 21.6 and the inhibition was -20.9% (inactive).

Turning to `Cc1cccc(-c2nc3c(c(SCC(=O)N4CCOCC4)n2)CCCC3)c1`, the fraction fluorescence in grains came out at 18.5 and the inhibition is -1.6% (inactive).

In the case of `COC(=O)C(C)Oc1ccc2c(-c3cccc([N+](=O)[O-])c3)cc(=O)oc2c1` (stereo unspecified), the fraction fluorescence in grains was determined as 35.3 and the inhibition was 9.1% (inactive).

As to `CC(=O)N1CCN(c2cccc(C)c2C)CC1`, the fraction fluorescence in grains came out at 46.1 and the inhibition was -25.4% (inactive).

For the molecule `COc1ccc(NS(=O)(=O)c2ccc(NC(=O)C(C)(C(F)(F)F)C(F)(F)F)cc2)nn1`, the fraction fluorescence in grains was found to be 26.9 and the inhibition is -29.8% (inactive).

Regarding `CC12c3ccccc3C(c3ccccc31)C1C(=O)N(Cc3cccnc3)C(=O)C12` (stereo unspecified), the fraction fluorescence in grains is 12 and the inhibition was 60.9% (inactive).
